# DT40 TDP1 CPT = growth inhibition of DT40 Tdp1-/-;hTDP1 cells with camptothecin (screen for TDP1 inhibitors); chicken DT40 Tdp1-/-;hTDP1 cells + 20 nM CPT, ATP luminescence, 48 h; Potency, µM (doses to about 46.2 µM), hits mostly inhibitors; actives 12% (n = 420,000); AID 686979; further: nearly all actives have a fitted effect of over 55% in size
#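 Cell growth measured by CellTiter-Glo luminescence after a minimum 48 h, 37 C compound exposure with 20 nM CPT in Tdp1-knockout DT40 cells stably expressing hTDP1, seeded 400/well; qHTS titration format.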
# VDR inh = inhibitors of human vitamin D receptor; P11473; VDR-SRC2-3 peptide fluorescence polarization, 2 h; Potency, µM, usual class: inhibitors; actives 0.93% (n = 400,000); AID 504847
#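 Fluorescence polarization assay of small-molecule disruption of VDR binding to coregulator peptide SRC2-3. Compounds and controls pin-transferred, then read after 2 h incubation at ambient room temperature.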
# TDP1 block = inhibitors of human tyrosyl-DNA phosphodiesterase TDP1; Q9NUW8; recombinant TDP1, AlphaScreen DNA substrate cleavage; Potency, µM (series often up to 130 µM), usual class: inhibitors; actives 0.28% (n = 350,000); further: nearly all actives have a fitted effect of over 40% in size
#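 Tdp1 1 nM final; 15 min RT w/ cpd; substrate 15 nM, 5 min; beads 10 ug/ml, 10 min; AlphaScreen read. Neg ctrl: no enzyme.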
# DT40 TDP1 no CPT = qHTS for Inhibitors of human tyrosyl-DNA phosphodiesterase 1 (TDP1): qHTS in cells in absence of CPT; DT40 Tdp1-/- hTDP1 cells, no CPT, ATP luminescence, 48 h; Potency, µM (series often up to 46.2 µM), actives largely listed as inhibitors; actives 15% (n = 420,000); further: nearly all actives have a fitted effect of over 55% in size
#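 A cellular qHTS used chicken DT40 cells lacking endogenous Tdp1 but carrying stably transfected human TDP1. Compounds were applied without camptothecin, and cell growth kinetics were judged by ATP-dependent luminescence after ≥48 hr.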
# PLK1 PBD block = blocks phosphopeptide binding to human PLK1 polo-box domain; Potency, µM, hits mostly inhibitors; Plk1 PBD binding of FITC phosphopeptide, fluorescence polarization; P53350; actives 2.8% (n = 360,000); AID 720504; further: series mostly up to about 57 µM; nearly all actives have a fitted effect of over 65% in size
# GCN5L2 inh = inhibitors of human GCN5L2 histone acetyltransferase; Q92830; GCN5L2 HAT assay, ThioGlo1 CoA-SH fluorescence; Potency, µM (series often up to 58.9 µM), usual class: inhibitors; actives 0.21% (n = 390,000); AID 504327
#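 Compounds, pin-transferred from DMSO stocks, meet 20nM GCN5L2 for 15 min before the reaction begins with H3(1-25) peptide (75uM) and acetyl-CoA (70uM). Thiol-reactive ThioGlo1 reports CoA release over 20 min at room temperature.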
# A number is an active result; n = inactive; u = inconclusive; x = no result given; [ ] = dose if it differs, or a comment. Rows were chosen to be rich in hits. Some 18% of all compounds tested hit in one or more screens of this group. The call rests on the fitted dose curve; in most records, active means well fitted curve in the direction sought with a large enough effect; inconclusive means small, poorly fitted or top-dose-only effect, or another doubt; inactive means no such curve, though single readings can be large; an effect the other way counts as inactive or inconclusive.
SMILES,DT40 TDP1 CPT,VDR inh,TDP1 block,DT40 TDP1 no CPT,PLK1 PBD block,GCN5L2 inh
COc1ccc(/C=C/C(=O)NC(=S)Nc2cc3oc4ccccc4c3cc2OC)cc1,9.2µM,n,n,u,n,n
COc1ccc(C)cc1NC(=O)c1cc(S(=O)(=O)N2CCCCC2)c[nH]1,n,n,n,u,x,n
O=C(COC(=O)c1cccc(S(=O)(=O)N2CCN(c3ccccc3)CC2)c1)NCc1ccco1,n,n,79.4µM,n,n,n
CCc1ccc(NC(=O)c2ccc(F)c(S(=O)(=O)N3CCN(c4cc(C)ccc4C)CC3)c2)cc1,u,n,n,u,x,n
Cc1cccc(N(C)C(=O)CN(C)S(=O)(=O)c2ccc3[nH]c4c(c3c2)CCCC4)c1,23.1µM,n,n,u,x,n
CCC(c1nnnn1CCOC)N(Cc1cc2c(C)cc(C)cc2[nH]c1=O)CC1CCCO1 (centres undefined),u,n,n,u,n,u
c1ccc(CN2CCC3CC2c2c3cccc2N2CCOCC2)cc1 (centres undefined),u,x,x,15µM,n,x
CN(C)c1ccc(-c2ccnc3c2CC(C)(C(=O)Nc2cccc(C(F)(F)F)c2)O3)cc1 (centres undefined),n,x,x,u,n,x
Cc1noc(C)c1COc1ccccc1C(=O)NCc1ccco1,n,n,n,n,n,n
CCOC(=O)c1[nH]c2cc3c(cc2c1NC(=O)CN1CCC(C)CC1)OCO3,17.8µM,n,n,11.2µM,n,n
CCOC(=O)N1CCN(C(=O)c2cc(COc3cccc(C(F)(F)F)c3)on2)CC1,u,n,n,16.4µM,n,n
Cc1ccc(NC(=O)COC(=O)/C(=C/c2cccs2)c2cccs2)cc1S(=O)(=O)N(C)C,16.4µM,n,n,14.6µM,n,n
Cc1cc(Br)cn2c(Cc3ccccc3)c(-c3ccc(F)cc3)nc12,u,x,x,u,n,x
Cc1ccc2c(c1)cc(CN(Cc1ccc3c(c1)OCO3)C(=O)c1ccccc1)c1nnnn12,u,n,n,20.6µM,n,n
Cc1ccc(C(=O)N/C(=C\c2ccco2)C(=O)NCc2cccnc2)cc1,n,n,n,n,n,n
O=c1[nH]c2c(cc1CNCCN1CCOCC1)c(-c1cccc(F)c1)nn2-c1ccccc1,x,x,n,x,x,n
Oc1ccc(C=NNc2ccccn2)c(O)c1,4.1µM,n,x,2.9µM,n,x
CCN1CCN(c2ccc(Nc3ccnc4ccccc34)cc2)CC1,12µM,n,n,5.8µM,n,n
CCc1ccc(NC(=O)c2ccccc2SC)cc1,n,n,n,n,n,n
Cn1c(CSc2nc3ccccc3s2)n[nH]c1=S,n,n,n,n,30µM,n
O=C(c1ccc(N2C(=O)C3CCCCC3C2=O)cc1)N1CCCCC1 (centres undefined),n,n,n,n,n,n
CC(=O)N1CCc2cc(S(=O)(=O)CCC(=O)N3CCc4ccccc4C3)ccc21,u,n,n,n,n,n[0.501 µM]
COc1ccc(CCN(C)C(=O)c2cnn(-c3nccc(-c4ccc(C)o4)n3)c2C)cc1OC,n[9.04 µM],x,x,n,x,x
CCOC(=O)/C=C1/SCC(=O)N1CCOc1cccc(Br)c1,n,n,x,n,n,x

# High-throughput results (PubChem)
